From PubChem BioAssay
Shown are actives, neighbours in structure and some others; about 8.7% of the full set was active somewhere.
ALOX12 inh = Primary qHTS assay for inhibitors of human arachidonate 12S-lipoxygenase (ALOX12): Round 2 | Potency, µM (series often up to 108 µM), hits mostly inhibitors | purified 12hLO, xylenol orange hydroperoxide absorbance | hit rate 1.1% among 580,000
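Purified human 12hLO at 150 nM in 25 mM Hepes, 0.01% Triton X-100, pH 7.0, preincubated 15 min at room temperature with compound. Reaction started with 40 uM arachidonic acid, 30 min at room temperature. Hydroperoxide measured by Fe-xylenol orange, 573/405 nm absorbance ratio.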
HP1b chromo inh = HTS for Inhibitors of HP1-beta Chromodomain Interactions with Methylated Histone Tails; hit rate 0.56% among 390,000; Potency, µM (highest dose often 114 µM), most hits filed as inhibitors; AlphaScreen HP1-beta / biotin-H3K9me3 peptide binding; Chromobox protein homolog 1 (Homo sapiens), P83916; further: nearly all actives have a fitted effect of over 70% in size
Target sequence (P83916 whole entry, looked up): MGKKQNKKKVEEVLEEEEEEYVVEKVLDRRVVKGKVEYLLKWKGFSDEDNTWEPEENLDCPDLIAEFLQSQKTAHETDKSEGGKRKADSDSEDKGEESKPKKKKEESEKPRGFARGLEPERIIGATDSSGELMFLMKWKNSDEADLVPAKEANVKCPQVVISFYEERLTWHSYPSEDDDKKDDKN
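Compound inhibition of the preformed complex between 50 nM HP1-beta and 50 nM biotinylated H3K9me3 peptide was read by AlphaScreen. Buffer was PBS pH 7.4 with 0.01% Tween-20. Incubations ran 30 min at room temperature, with 10 ug/mL donor/acceptor beads.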
BAZ2B block = qHTS Assay for Inhibitors of BAZ2B | Bromodomain adjacent to zinc finger domain protein 2B (Homo sapiens), Q9UIF8 | AlphaScreen BAZ2B-H3K14Ac peptide displacement | Potency, µM (doses to about 114 µM), most hits filed as inhibitors | hit rate 4.4% among 360,000; further: nearly all actives have a fitted effect of over 60% in size
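Multi-concentration screen (max 110 uM) measuring displacement of acetylated histone H3 peptide from BAZ2B by AlphaScreen, using 50 nM protein, 50 nM peptide and 10 ug/mL streptavidin donor plus Ni-chelate acceptor beads.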
G9a inh = qHTS Assay for Inhibitors of Histone Lysine Methyltransferase G9a; Histone-lysine N-methyltransferase EHMT2 (Homo sapiens), Q96KQ7; G9a H3K9 monomethylation, AlphaScreen, 2 h; Potency, µM (top dose mostly 102 µM), most hits filed as inhibitors; hit rate 8.8% among 350,000; further: nearly all actives have a fitted effect of over 75% in size
Target sequence (Q96KQ7 913-1193 limits assumed): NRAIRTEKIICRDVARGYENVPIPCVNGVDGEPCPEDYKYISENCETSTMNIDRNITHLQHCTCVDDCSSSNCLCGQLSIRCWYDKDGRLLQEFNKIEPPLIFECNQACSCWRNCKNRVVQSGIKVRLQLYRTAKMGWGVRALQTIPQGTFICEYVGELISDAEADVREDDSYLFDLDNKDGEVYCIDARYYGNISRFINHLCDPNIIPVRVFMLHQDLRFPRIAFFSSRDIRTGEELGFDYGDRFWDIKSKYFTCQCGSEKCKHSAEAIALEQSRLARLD
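G9a (20 nM) was preincubated 15 min with compound, then reacted 2 h at room temperature with 500 nM biotin-H3K9 peptide and 20 µM SAM. Monomethyl-H3K9 detected by AlphaScreen using anti-H3K9me1 antibody.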
Sfp inh = qHTS Assay for Inhibitors of Bacillus subtilis Sfp phosphopantetheinyl transferase (PPTase); AID 1490, 2009; Biochemical Sfp PPTase activity, qHTS; Potency, µM, actives largely listed as inhibitors; hit rate 3.5% among 310,000;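 further: the enzyme is Sfp with the accession as filed and its product quenches rhodamine fluorescence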
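Buffer: 50 mM Hepes-Na pH 7.6, 10 mM MgCl2, 0.01% Nonidet P-40, 0.01% BSA. Enzyme 15 nM, pre-exposed to compound 15 min; substrates then added and fluorescence change tracked over 30 min.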
JMJD2A Tudor inh = qHTS Assay for Inhibitors of JMJD2A-Tudor Domain | Potency, µM (doses to about 114 µM), usual class: inhibitors | hit rate 4.4% among 390,000 | Lysine-specific demethylase 4A (Homo sapiens), O75164 | AlphaScreen JMJD2A-Tudor / H3K4me3 peptide binding; further: nearly all actives have a fitted effect of over 50% in size
Numbers stand for hits; i = inactive; ? = inconclusive; nt = no result shown; [ ] = another dose, or the depositor's remark. The call rests on the fitted dose curve; in most records, active means well fitted curve in the direction sought with a large enough effect; inconclusive means small, poorly fitted or top-dose-only effect, or another doubt; inactive means no such curve, though single readings can be large; an effect the other way counts as inactive or inconclusive.

SMILES	ALOX12 inh	HP1b chromo inh	BAZ2B block	G9a inh	Sfp inh	JMJD2A Tudor inh
O=C(O)Cn1c(-c2cscn2)nc2ccccc21	?	i	?	44.7µM	i	15.8µM
CCCC(C)N1CC2(CCN(C(=O)Cn3nc(C)cc3C)CC2)OC1=O (centres undefined)	i	nt	nt	nt	nt	nt
COc1cc(C(C)=O)ccc1OC(=O)c1cc2cccc(OC)c2oc1=O	i	i	i	35µM	i	i
CCC1(CC)CN(C(=O)C2CCC(=O)N(Cc3ccccn3)C2)CCO1 (centres undefined)	i	nt	nt	nt	nt	nt
CCOC(=O)c1c(-c2ccccc2)csc1NC(=O)c1cc(S(=O)(=O)N2CCOCC2)ccc1C	i	?	i	32µM	?	i
C#CCOCCOCCOCCNc1nc(N2CCN(C(=O)[C@H](CCCCN)n3cc([C@@H](N)C(C)CC)nn3)CC2)nc(N2CCN(C(=O)[C@H](Cc3ccc(O)cc3)n3cc([C@@H](N)CC(C)C)nn3)CC2)n1 (some centres undefined)	i	i	79µM	?	i	?
CCOc1cc(N2CCOCC2)c(OCC)cc1NC(=O)CSc1ccccc1C(=O)O	?	i	79µM	7.9µM	nt	i
CCOC(=O)c1c(-c2cccc3ccccc23)csc1NC(=O)C1C2CCC(O2)C1C(=O)O (centres undefined)	i	i	i	i	i	i
Cc1c(-c2ccccc2)oc2c(C(=O)NC(C)C3CC3)cccc2c1=O (centres undefined)	i	nt	nt	nt	nt	nt
O=C(NCc1ccc(F)cc1)c1nc(-c2ccc(F)cc2)c2ccccn12	i	nt	nt	nt	nt	nt
CC(OC(=O)c1n[nH]c(=O)c2ccccc12)C(=O)c1ccc2c(c1)CCC2 (centres undefined)	i	nt	nt	nt	nt	nt
COc1ccccc1C(=O)NC(=S)/C=C1/N(C)c2ccccc2C1(C)C	28µM	i	11µM	10µM	?	16µM
Cc1cc(OCC(=O)NNC(=S)NC(=O)c2cccs2)ccc1Cl	i	i	i	31.6µM	i	i
CS(=O)(=O)c1ccc2nc(NC(=O)CCNC(=O)c3ccc([N+](=O)[O-])cc3)sc2c1	i	i	i	39.8µM	nt	i
COc1cc2ncnc(NCc3ccccc3)c2cc1OC	i	i	i	71µM	i	i[11.4 µM]
CCc1ccc2c(CN(CC)Cc3nc4ccccc4c(=O)[nH]3)cc(=O)oc2c1	?	i	i	3.5µM	i	i[11.4 µM]
COc1nc(N)nc(NC(=O)c2cccs2)c1N=O	i	i	nt	nt	nt	28.2µM
Cn1ncc(C#N)c1/N=C/N1CCCCCC1	i	i	i	?	i	i
COc1cccc(C(=O)NCC(c2ccc3c(c2)OCO3)N2CCOCC2)c1 (centres undefined)	i	i	i	i	nt	i
C#CCOCCOCCOCCNc1nc(N2CCN(C(=O)CCCCCCCCCCNC(=O)[C@@H](CCSC)n3cc(CCO)nn3)CC2)nc(N2CCN(C(=O)CCCCCCCCCCNC(=O)[C@H](CO)n3cc(CCCCCN)nn3)CC2)n1	nt	?	?	i[2.33 µM]	nt	79.4µM
COc1ccc(-c2cc(=O)n(-c3ccc(C)c(C)c3)[nH]2)cc1	i	nt	nt	nt	nt	nt
O=C(NCC(=O)N(Cc1cccs1)C1(C(=O)NC2CCCC2)CCCCC1)c1ccccc1	i	nt	nt	nt	nt	nt
COc1ccc(OC)c(S(=O)(=O)N/N=C\c2c[nH]c3ccccc23)c1	i	i	i	?	i	i
CN1CCN(CC(=O)Nc2nnc(-c3cccs3)s2)CC1	i	i	i	?	i	11µM
OC(COc1ccccc1Br)CN1CCNCC1 (centres undefined)	?	i	i	?	i	i
SMILES	ALOX12 inh	HP1b chromo inh	BAZ2B block	G9a inh	Sfp inh	JMJD2A Tudor inh
CC1(C)Cc2c(c(N3CCCCC3)[nH]c(=S)c2C#N)CS1	i	i	i	i	i	i
O=C(CN1CCCCC1)Nc1oc2ccccc2c(=O)c1-c1ccccc1	i	nt	nt	nt	nt	nt
Cc1cnc(C(=O)Oc2ccc(Br)cc2)cn1	i	nt	nt	nt	nt	nt
CCCN(C(=O)Cn1nc(C)c([N+](=O)[O-])c1C)c1c(N)n(Cc2ccccc2)c(=O)[nH]c1=O	?	i	i	44.7µM	nt	i
CCOC(=O)C1=C(C)NC(=S)NC1c1ccco1 (centres undefined)	?	i	i	50µM	71µM	?
CCN(CC)S(=O)(=O)c1ccc(C)c(C(=O)OCc2nc3ccccc3nc2C)c1	i	nt	nt	nt	nt	nt
COc1ccc(CCNC(=O)[C@H](CCS(C)(=O)=O)N2Cc3ccccc3C2=O)cc1OC	i	nt	nt	nt	nt	nt
C(=N\N(c1ccccc1)c1ccccc1)/c1ccccn1	?	i	i	i	i	i
O=c1[nH]c(CSc2nc3ccccc3s2)nc2cc(Cl)ccc12	?	nt	i	28.2µM	i	nt
Cc1nc2c(cc1C(=O)N/N=C/c1ccc(O)c(O)c1)c(=O)n(C)c(=O)n2C	i	i	i	?	i	35µM
O=C(c1cccc2cnccc12)N1CCCC2(C=Cc3ccccc3O2)CC1 (centres undefined)	i	nt	nt	nt	nt	nt
Cn1c(=S)n(/N=C/c2ccc3c(c2)OCO3)c2ccccc21	i	i	i	i	i	i
Cn1c(SCn2nnc3ccccc3c2=O)nc2ccccc2c1=O	nt	nt	i	50.1µM	i	nt
CN(Cc1ccccc1)c1oc(-c2ccco2)nc1C#N	i	?	44.7µM	?	i	?
Cc1ccc(-n2c(C)n[nH]c2=S)cc1	i	i	i	22µM	i	10µM
CCOc1ccc(CNC(=O)c2ncoc2-c2cccs2)cc1	i	nt	nt	nt	nt	nt
O=C1C(c2ccccc2F)N(C2CCCC2)C(=O)CN1C1CCCCCC1 (centres undefined)	i	nt	nt	nt	nt	nt
Cc1ccc(-c2nc3ccccc3o2)cc1NC(=S)NC(=O)c1cc2ccccc2o1	i	i	i	50µM	?	i
CCN(CC)S(=O)(=O)c1ccc(C(=O)NC(=S)N(CCC#N)Cc2cccnc2)cc1	i	i	i	13µM	i	i
O=C(NC1CCCC1)C1CCC(Cn2cnnn2)CC1 (centres undefined)	i	nt	nt	nt	nt	nt
O=C(Nc1ccc(Nc2ccccc2)cc1)C1CC1	i	i	?	25µM	i	?
COc1ccc(N2Nc3n[nH]c(N)c3N2)cc1	i	i	i	7.94µM	i	?
CCCCn1c(SCC(=O)NCc2ccc3c(c2)OCO3)nc2cc(C(=O)OC)ccc2c1=O	i	nt	nt	nt	nt	nt
O=C(CN1CCc2ccccc2C1)N1N=C(c2cccs2)CC1c1cccs1 (centres undefined)	i	nt	nt	nt	nt	nt
O=C(Nc1ccc2c(c1)OCO2)c1ccccn1	5.62µM	?	?	1.58µM	nt	4.47µM
SMILES	ALOX12 inh	HP1b chromo inh	BAZ2B block	G9a inh	Sfp inh	JMJD2A Tudor inh
NC(=O)C(CC(=O)O)NC(=O)[C@@H]1CCOc2c(I)cc([N+](=O)[O-])cc2C(=O)N[C@@H](CCC(=O)O)C(=O)N[C@@H](CO)C(=O)N1 (some centres undefined)	nt	i	?	7.94µM	i	?
COc1ccc(C2=Nc3ccccc3N(C(=O)c3ccc(C)cc3)C2C(=O)NCc2ccccc2)cc1 (centres undefined)	3.5µM	nt	nt	nt	nt	nt
c1ccc(OCCN2CCOCC2)cc1	i	?	35µM	i[2.33 µM]	i	20µM
COC(=O)c1ccc(/C=C/C(=O)c2ccc3cc(OC)ccc3c2)cc1	i	nt	nt	nt	nt	nt
Clc1ccc2nc(-c3ccncc3)cc(-c3ccccc3)c2c1	i	i	i	i	i	i
Cc1cc(C)c(C)c(OCCOCCNCc2ccccc2)c1	?	i	?	?	i	79µM
